Assay outcomes deposited in PubChem BioAssay by National Center for Advancing Translational Sciences (NCATS).
D2 PAM-1: positive allosteric modulators of human D2 dopamine receptor; potentiation, % at 10 µM; AID 485347; HEK293 T-REx D2, calcium flux, EC20 dopamine potentiation; 340,000 compounds, 0.34% hits; P14416;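 active = potentiation over 3 SD above the plate norm, cut at about 30% in these data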; also: 0% is about no effect
Target sequence (P14416 whole entry, looked up): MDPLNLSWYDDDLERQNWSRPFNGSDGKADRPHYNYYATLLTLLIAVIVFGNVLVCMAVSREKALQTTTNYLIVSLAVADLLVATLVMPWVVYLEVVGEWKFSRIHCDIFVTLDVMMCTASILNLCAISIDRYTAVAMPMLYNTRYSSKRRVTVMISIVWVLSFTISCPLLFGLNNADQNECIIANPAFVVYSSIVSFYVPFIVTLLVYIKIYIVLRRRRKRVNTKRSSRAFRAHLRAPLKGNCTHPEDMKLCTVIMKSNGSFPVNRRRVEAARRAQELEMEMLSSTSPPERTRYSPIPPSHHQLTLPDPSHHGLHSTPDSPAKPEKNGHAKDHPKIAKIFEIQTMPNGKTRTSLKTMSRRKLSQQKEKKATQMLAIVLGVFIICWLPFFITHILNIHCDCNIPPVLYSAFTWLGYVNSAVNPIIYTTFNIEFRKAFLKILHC
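Potentiation of an EC20 dopamine calcium response is measured in a force-coupled, tetracycline-inducible Hek293 Trex D2 line. Compound-only kinetic reads over 180 s flag agonists before dopamine addition.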
D2 ag-1: activates the human D2 dopamine receptor | DiscoveRx PathHunter D2 beta-arrestin, luminescence, 90 min; 100% = 57 uM dopamine signal | 360,000 compounds, 0.084% hits | P14416 | activation, % (concentration not given with the values); in the data active = activation above about 40%
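DiscoveRx PathHunter D2 beta-arrestin cells (2,100/well) attached overnight, then compound-stimulated 90 min at 37 C in HBSS/10 mM HEPES/0.1% Tween-20 buffer; beta-galactosidase complementation read by luminescence after 1 h at ambient temperature. Dopamine 57 uM final (EC100) as control.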
D2 ag-2: activates the human D2 dopamine receptor. P14416. HEK293 T-REx D2 cells, calcium flux agonist mode. activation, % at 2 µM. 340,000 compounds, 0.53% hits;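 active = activation over 3 SD above normal in the single-dose calcium agonist read, cut at about 30% in these data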; also: 0% is about no effect
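Calcium-flux readout, 1 cycle/sec over 180 s following compound pin transfer, in inducible HEK293 Trex D2 cells (force-coupled); dopamine controls included. Positive calcium responses during this window marked compounds as potential agonists.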
D2 PAM-2: potentiates the human D2 dopamine receptor allosterically; DiscoveRx D2 beta-arrestin cells, luminescence, 90 min; 100% = 57 uM dopamine signal; potentiation, % (concentration not given with the values); 360,000 compounds, 0.23% hits; in the data active = potentiation above about 50%
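PathHunter D2 cells, attached overnight at 37 deg C, received compound in DMSO plus dopamine at EC20 (50 nM final) for 90 min at 37 deg C. Beta-arrestin recruitment was read as luminescence after 1 h with detection reagent at ambient temperature.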
D2 antag: antagonists of human D2 dopamine receptor. inhibition, % at 10 µM. AID 485344. HEK293 TREx D2 cells, calcium flux, dopamine EC80. P14416. 340,000 compounds, 2% hits; in the data active = inhibition above about 30%; inactive = below that, where a call was filed; also: 0% is about no effect
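Calcium mobilization kinetics were recorded at 1 s intervals in tetracycline-induced HEK293 T-REx D2 cells, first for 180 s after compound addition and then 180 s after EC80 dopamine.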
An asterisk follows results filed as active; ? = inconclusive; / = no result given; ! = a repeat was not active. An excerpt weighted towards active compounds, which were near 2.4% of everything screened.

SMILES	D2 PAM-1	D2 ag-1	D2 ag-2	D2 PAM-2	D2 antag
Cc1ccsc1/C=N\NC(=O)CCc1c(C)n[nH]c1C	-1.4	-5.8	-0.8	1.6	-7.7
COC(=O)C(Cc1ccccc1)NC(=O)CCNC(=O)c1ccc(Br)cc1 (configuration not stated)	39.6*	-1.3	/	-4.6	/
Cc1cc(OCC(O)CN2CCc3ccccc3C2)ccc1Cl (configuration not stated)	-23.4	9.5	-0.4	-23.1	79.2*
S=C(Nc1cccc(Cl)c1)N1CCN(c2ccccn2)CC1	-11.1	-5.3	1.7	-0.7	-15.5
COc1ccc(S(=O)(=O)Nc2ccc3c(c2)N(C(C)=O)CCC3)cc1OC	16.7	3.4	-0.3	-2.2	33.8*
O=C(NCc1ccccc1)C1CCN(C(=O)c2cnn(-c3ccccc3)c2-n2cccc2)CC1	-0.3	/	0.1	/	/
CCOC(=O)c1c(NC(=S)NCc2ccccc2)sc2c1CCN(C(=O)OCC)C2	5.9	-8.0	-0.1	-3.9	17.9
O=C(CCc1ccccc1)Nc1ccnn1C1CCN(C/C=C/c2ccccc2)CC1	2.4	-1.2	7.5	-47.1	-16.2
c1ccc(-c2ccccc2OCCCN2CCCCC2)cc1	-29.9	-1.5	-0.5	-31.1	43.1*
CNC(=O)c1c(NC(=O)c2ccc(S(=O)(=O)N(C)c3ccccc3)cc2)sc2c1CCN(C(C)C)C2	-2.6	-2.1	84.4*	15.2	19.2
COCCN(C(=O)COC(=O)/C=C/c1ccc(C(F)(F)F)cc1)c1c(N)n(Cc2ccccc2)c(=O)[nH]c1=O	-5.8	-4.4	0.6	-8.8	45.3*
OC1(c2ccc3c(c2)OCO3)CCN(Cc2ccc(F)cc2)CC1	-22.4	-6.4	2.0	-40.0	73.0*
O=C1CN=C(Nc2ccccc2Cl)N1c1ccccc1	-5.2	-5.3	1.5	1.3	36.4*
C=C(C)c1cccc(C(C)(C)NC(=O)NCc2ccncc2)c1	7.2	2.2	1.6	-5.1	34.5*
Cc1cc(Cl)ccc1OCC(=O)Nc1c(C(=O)c2ccccc2)oc2ccccc12	-8.6	/	0.2	/	/
O=C(COC(=O)/C=C/c1cccc(F)c1)NNC(=O)c1ccccc1	3.7	5.8	0.1	-4.3	45.4*
Cc1cccc(NC(=O)c2nc[nH]c2C(=O)N2CCC(C)CC2)c1	-24.9	-0.1	-0.9	-26.6	39.0*
Cc1ccc(OCC(O)Cn2c3ccccc3c3ccccc32)cc1 (configuration not stated)	-2.5	-2.5	0.4	-12.5	-6.9
CCOc1ccccc1CNC(=O)C(CC)n1nc(C)c2c(C)n(-c3ccccc3)nc2c1=O (configuration not stated)	3.0	/	-0.9	/	/
Cc1ccc(NC(=O)CS(=O)CC(=O)N(C2CCCC2)C(C)C(=O)NC2CCCCC2)cc1 (configuration not stated)	48.7*	-1.5	-0.1	-27.5	2.3
O=C(O)CCC(=O)Nc1ccc(C(=O)N2CCCCC2)cc1	32.6*	-2.9	-0.9	-10.2	6.4
CCOc1cc(CNc2ccc(N3CCN(C(C)=O)CC3)cc2)cc(Br)c1OC	15.3	13.5	1.4	74.3*	-12.8
CC(=O)c1ccc(NC(=O)C2CCC(CNS(=O)(=O)c3cccs3)CC2)cc1 (configuration not stated)	15.2	/	0.8	/	/
O=C1CN(C(=O)c2cccc(Br)c2)C(c2ccccc2)c2cc(Cl)ccc2N1 (configuration not stated)	-1.8	/	1.0	/	/
OC(COc1ccc2cc(Br)ccc2c1)CN1CCN(c2ccccn2)CC1 (configuration not stated)	25.9	40.7*	-2.4	?	-4.4
SMILES	D2 PAM-1	D2 ag-1	D2 ag-2	D2 PAM-2	D2 antag
Cn1c(SCC(=O)Nc2ccc3c(c2)OCCO3)nnc1-c1ccccn1	6.0	0.1	-0.2	2.8	-12.5
Cc1cccc(C(=O)Nc2ccc(C(=O)OCc3cc(=O)n4nc(CC(C)C)sc4n3)cc2)c1	2.0	/	1.0	/	/
O=C(Cc1ccc(F)cc1)NCCS(=O)(=O)N1CCN(c2ccccc2)CC1	-5.6	?	10.0	-6.0	46.0*
CCOC(=O)N1CCN(C(=O)c2ccc3ccccc3c2)CC1	-4.4	-4.1	0.1	3.2	-1.0
C=CCNC(=O)c1oc2ccc(S(=O)(=O)N3CCC4(CC3)OCCO4)cc2c1C	32.8*	0.3	0.3	-4.5	-1.0
CC(C)(C)C1CCc2c(sc(NC(=O)CCC(=O)O)c2C(=O)Nc2ccccc2C(F)(F)F)C1 (configuration not stated)	17.1	/	2.2	/	/
COc1ccc(S(=O)(=O)N2CCN(C3CCCCCCC3)CC2)cc1	-5.7	-1.2	-2.1	-1.2	34.3*!
CCc1ccc(NC(=O)CN(c2ccc(C)cc2)S(=O)(=O)c2cccs2)cc1	-5.3	/	-0.8	/	/
CCOCCn1ccc2c(OCC(=O)NCc3ccc(F)cc3)cccc2c1=O	-4.2	/	1.6	/	/
COc1ccc(Cn2c(O)c(C=Nc3ccccc3C(=O)O)c3ccccc3c2=O)cc1	4.0	5.0	-0.5	4.8	32.2*
Cc1cc(C)cc(NC(=O)C/C(N)=N/O)c1	-9.8	3.3	0.2	9.1	71.5*
CSCC(C)N1CCC(n2nccc2NC(=O)c2ccc3c(c2)OCO3)CC1 (configuration not stated)	-1.1	-3.1	0.1	-3.7	58.3*
Cc1nc2ccc(NC(=O)c3cc([N+](=O)[O-])cc([N+](=O)[O-])c3Cl)cc2s1	-3.2	12.4	-0.2	62.7*	-13.3
Cc1ccc(-c2noc(C3CC(=O)N(c4ccc5c(c4)OCCO5)C3)n2)cc1 (configuration not stated)	-10.4	/	-0.2	/	/
Cc1ccc(NC(=O)Cn2cnc3c(nnn3Cc3ccc(F)cc3)c2=O)cc1	-1.9	-6.1	-0.3	-3.1	-27.0
CCN1CCc2c(sc(NC(=O)c3ccc(S(=O)(=O)N(CC)c4ccccc4)cc3)c2C(N)=O)C1	-5.7	0.8	52.3*	-9.2	8.5
NC(CC(=O)NC(c1ccccc1)(c1ccccc1)c1ccccc1)C(=O)O (configuration not stated)	36.6*	-4.6	0.8	-5.3	-2.9
O=C(NCc1ccco1)C1CCN(C(=O)N2CCOc3ccccc32)CC1	-6.3	/	0.2	/	/
Cc1cc(N2CC(=O)N(CCc3ccccc3)C(=O)C2)n2ncnc2n1	-6.5	0.2	-0.5	-3.4	32.0*
CN1C(=O)C(N=Nc2ccccc2C(=O)O)N(C)C1=S (configuration not stated)	3.4	-3.1	8.5	-8.0	40.1*
C=CCNC(=O)CN1CCC(c2nc3cc(C)c(C)cc3[nH]2)CC1	-9.4	0.3	-0.4	1.5	22.1
O=C(Nc1ccccn1)NC1CCCCC1	8.5	-2.4	1.5	-19.6	-10.6
COc1ccc(/C(N)=N/OC(=O)c2cccc([N+](=O)[O-])c2C)cc1	-9.6	3.4	0.6	3.7	-4.7
COc1ccccc1N1CCN(c2ncnc3c2c(-c2ccccc2)cn3-c2cccc(C)c2)CC1	-1.5	/	-0.7	/	/
Cc1cc(NC(=O)CCCSc2nc(-c3ccco3)cc(C(F)(F)F)n2)n(-c2ccccc2)n1	33.5*	-0.3	-0.7	23.7	2.4
CN(C)c1ccc(-c2nc3cnccn3c2Nc2cccc(C(F)(F)F)c2)cc1	9.5	/	-1.7	/	/
